# How the values were obtained:
# Test in all cases: DAPPL (digital affinity profiling via proximity ligation, sequencing); 10 mM Tris-HCl pH 7.5, 50 mM NaCl, 1 mM DTT, 4% glycerol, room temperature, 30 min; GST-TFs on glutathione beads, 16-mer random dsDNA library, 0.1% formaldehyde crosslink after washing; high values mean tight binding
# Details in all cases: protein: recombinant; tags: N-terminal GST; dsDNA, one strand shown
# [1] = target: T1, SPIC (Homo sapiens, UniProt Q8N5J4 1-248)
# T1 sequence: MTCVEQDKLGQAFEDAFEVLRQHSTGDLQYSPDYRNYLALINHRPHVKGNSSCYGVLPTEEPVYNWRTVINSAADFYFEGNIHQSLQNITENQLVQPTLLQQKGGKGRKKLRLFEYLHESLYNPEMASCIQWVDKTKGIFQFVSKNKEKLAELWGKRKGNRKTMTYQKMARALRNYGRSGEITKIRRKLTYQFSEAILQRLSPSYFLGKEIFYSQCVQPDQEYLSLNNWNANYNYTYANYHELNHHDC
# Summary of the method: (§1)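 Human transcription factors were made in yeast as GST fusions, captured on glutathione beads and barcoded with DNA. With a tag-only sample included, the pool was incubated with 200 nmole of a random double-stranded 16-mer DNA library in Tris/NaCl/DTT/glycerol buffer at room temperature for 30 min, then crosslinked with 0.1% formaldehyde after washing, ligated by proximity, amplified and sequenced. For binding signal, each hexamer's read frequency for a factor is divided by its frequency for the tag-only sample.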
# [2] = target: CRX (Homo sapiens, UniProt O43186 1-299)
# Chain of CRX (O43186 whole entry): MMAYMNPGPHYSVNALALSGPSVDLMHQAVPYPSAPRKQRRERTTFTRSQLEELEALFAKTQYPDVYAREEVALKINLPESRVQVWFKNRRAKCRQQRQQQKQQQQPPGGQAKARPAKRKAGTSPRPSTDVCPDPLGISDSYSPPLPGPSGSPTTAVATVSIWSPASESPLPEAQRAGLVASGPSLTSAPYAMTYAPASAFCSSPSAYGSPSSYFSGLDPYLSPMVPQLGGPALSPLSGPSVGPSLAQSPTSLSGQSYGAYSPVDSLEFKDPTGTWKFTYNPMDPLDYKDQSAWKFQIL
# Summary of the method: as §1
# [3] = target: SPIB (Homo sapiens, UniProt Q01892 1-262)
# Chain of SPIB (Q01892 whole entry): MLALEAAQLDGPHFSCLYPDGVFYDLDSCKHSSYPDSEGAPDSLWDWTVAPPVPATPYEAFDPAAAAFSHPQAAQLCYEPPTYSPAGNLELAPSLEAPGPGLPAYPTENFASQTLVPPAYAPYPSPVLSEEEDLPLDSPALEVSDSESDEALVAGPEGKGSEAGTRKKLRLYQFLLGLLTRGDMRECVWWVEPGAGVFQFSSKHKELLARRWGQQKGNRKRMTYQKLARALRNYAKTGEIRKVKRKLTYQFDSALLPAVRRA
# Summary of the method: as §1
# [4] = target: T2, ERF (Homo sapiens, UniProt P50548 1-548)
# T2 sequence: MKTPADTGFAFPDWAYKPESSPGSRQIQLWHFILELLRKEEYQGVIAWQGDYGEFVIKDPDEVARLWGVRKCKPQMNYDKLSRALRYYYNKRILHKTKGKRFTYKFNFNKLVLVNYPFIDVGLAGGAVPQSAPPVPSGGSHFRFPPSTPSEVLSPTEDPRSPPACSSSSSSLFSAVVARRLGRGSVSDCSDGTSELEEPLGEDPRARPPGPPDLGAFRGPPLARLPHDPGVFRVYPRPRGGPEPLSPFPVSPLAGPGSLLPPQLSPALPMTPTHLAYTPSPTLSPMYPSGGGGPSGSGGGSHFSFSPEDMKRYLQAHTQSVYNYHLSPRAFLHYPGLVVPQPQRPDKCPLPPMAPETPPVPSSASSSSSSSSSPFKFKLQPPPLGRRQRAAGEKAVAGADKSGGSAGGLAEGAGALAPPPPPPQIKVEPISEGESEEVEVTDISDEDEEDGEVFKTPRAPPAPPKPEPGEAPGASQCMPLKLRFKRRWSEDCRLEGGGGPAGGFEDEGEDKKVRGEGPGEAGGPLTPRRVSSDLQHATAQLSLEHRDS
# Summary of the method: as §1
# [5] = target: T3, ETV7 (Homo sapiens, UniProt Q9Y603 1-341)
# T3 sequence: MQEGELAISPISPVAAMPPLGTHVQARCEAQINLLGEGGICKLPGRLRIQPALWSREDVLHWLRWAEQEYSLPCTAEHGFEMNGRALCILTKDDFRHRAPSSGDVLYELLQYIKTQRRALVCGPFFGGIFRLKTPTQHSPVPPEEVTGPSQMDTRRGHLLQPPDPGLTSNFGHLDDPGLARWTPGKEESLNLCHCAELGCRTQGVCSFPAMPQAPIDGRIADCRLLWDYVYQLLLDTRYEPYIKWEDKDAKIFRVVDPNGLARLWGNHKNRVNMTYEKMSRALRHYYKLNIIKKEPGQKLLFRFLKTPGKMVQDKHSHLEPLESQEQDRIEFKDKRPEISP
# Summary of the method: as §1
# [6] = target: T4, FEV (Homo sapiens, UniProt Q99581 1-238)
# T4 sequence: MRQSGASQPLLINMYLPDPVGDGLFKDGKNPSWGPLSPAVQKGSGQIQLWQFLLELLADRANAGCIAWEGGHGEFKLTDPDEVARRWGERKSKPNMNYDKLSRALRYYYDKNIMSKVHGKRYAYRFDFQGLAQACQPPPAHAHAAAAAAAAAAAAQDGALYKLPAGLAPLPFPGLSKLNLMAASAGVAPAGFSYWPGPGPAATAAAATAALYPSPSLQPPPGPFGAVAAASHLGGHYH
# Summary of the method: as §1
# [7] = target: T5, ETV3L (Homo sapiens, UniProt Q6ZN32 1-361)
# T5 sequence: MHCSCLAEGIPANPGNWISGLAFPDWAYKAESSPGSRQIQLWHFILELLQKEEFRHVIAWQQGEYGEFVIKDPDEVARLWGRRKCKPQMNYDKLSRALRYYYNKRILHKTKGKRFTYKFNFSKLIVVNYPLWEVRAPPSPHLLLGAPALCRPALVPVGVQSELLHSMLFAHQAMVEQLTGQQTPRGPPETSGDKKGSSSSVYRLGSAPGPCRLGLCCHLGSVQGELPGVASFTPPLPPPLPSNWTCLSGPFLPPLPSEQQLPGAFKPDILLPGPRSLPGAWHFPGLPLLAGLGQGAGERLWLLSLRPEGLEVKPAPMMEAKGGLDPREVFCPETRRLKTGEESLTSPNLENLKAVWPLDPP
# Summary of the method: as §1
# [8] = target: T6, SPDEF (Homo sapiens, UniProt O95238 1-335)
# T6 sequence: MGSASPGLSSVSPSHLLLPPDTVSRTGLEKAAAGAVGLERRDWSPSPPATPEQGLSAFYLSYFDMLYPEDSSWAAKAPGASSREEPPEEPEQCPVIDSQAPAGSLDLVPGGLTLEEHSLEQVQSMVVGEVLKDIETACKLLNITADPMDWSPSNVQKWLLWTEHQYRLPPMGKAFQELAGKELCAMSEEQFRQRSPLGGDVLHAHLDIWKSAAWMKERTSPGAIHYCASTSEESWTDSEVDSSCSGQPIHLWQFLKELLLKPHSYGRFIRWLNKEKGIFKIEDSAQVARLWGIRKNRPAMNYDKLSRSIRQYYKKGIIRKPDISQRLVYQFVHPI
# Summary of the method: as §1
# [9] = target: T7, ETV3 (Homo sapiens, UniProt P41162-2 1-143)
# T7 sequence: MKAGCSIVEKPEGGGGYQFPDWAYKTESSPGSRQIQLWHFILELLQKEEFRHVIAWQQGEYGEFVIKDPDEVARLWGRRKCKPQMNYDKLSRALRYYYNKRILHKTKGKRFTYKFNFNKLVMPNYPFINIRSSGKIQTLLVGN
# Summary of the method: as §1
# [10] = target: ETV6 (Homo sapiens, UniProt P41212 1-452)
# Chain of ETV6 (P41212 whole entry): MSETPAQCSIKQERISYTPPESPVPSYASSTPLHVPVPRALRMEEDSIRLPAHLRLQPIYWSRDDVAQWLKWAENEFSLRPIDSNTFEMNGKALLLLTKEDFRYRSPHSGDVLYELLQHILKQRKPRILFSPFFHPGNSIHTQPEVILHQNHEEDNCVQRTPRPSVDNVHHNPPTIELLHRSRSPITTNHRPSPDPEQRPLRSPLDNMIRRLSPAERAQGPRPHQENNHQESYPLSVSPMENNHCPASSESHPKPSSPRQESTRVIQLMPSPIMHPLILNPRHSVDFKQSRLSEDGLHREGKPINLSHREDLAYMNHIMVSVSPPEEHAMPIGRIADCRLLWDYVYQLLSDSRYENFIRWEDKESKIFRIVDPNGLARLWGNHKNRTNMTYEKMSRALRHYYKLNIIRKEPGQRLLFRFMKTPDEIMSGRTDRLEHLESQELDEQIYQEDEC
# Summary of the method: as §1
# [11] = target: T8, ELK1 (Homo sapiens, UniProt P19419 1-428)
# T8 sequence: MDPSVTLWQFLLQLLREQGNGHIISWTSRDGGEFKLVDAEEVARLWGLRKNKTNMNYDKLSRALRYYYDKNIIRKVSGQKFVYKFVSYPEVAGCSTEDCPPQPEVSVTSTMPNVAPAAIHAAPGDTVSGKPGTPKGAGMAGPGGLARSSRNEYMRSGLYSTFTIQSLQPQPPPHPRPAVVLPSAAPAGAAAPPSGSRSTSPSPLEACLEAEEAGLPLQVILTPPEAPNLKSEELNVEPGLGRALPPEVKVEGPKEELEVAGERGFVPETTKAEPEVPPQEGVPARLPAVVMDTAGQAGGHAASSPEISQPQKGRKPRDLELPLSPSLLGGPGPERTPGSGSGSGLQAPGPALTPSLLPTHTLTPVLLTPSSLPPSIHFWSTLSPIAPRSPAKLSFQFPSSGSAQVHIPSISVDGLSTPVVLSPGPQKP
# Summary of the method: as §1
sequence,measurement,setting,value
TAAGGC,binding signal,[1],"1.02 fold enrichment (6-mer frequency, TF over GST control)"
same,binding signal,[2],"1.52 fold enrichment (6-mer frequency, TF over GST control)"
GTACAG,binding signal,[3],"1.01 fold enrichment (6-mer frequency, TF over GST control)"
same,binding signal,[1],"1.02 fold enrichment (6-mer frequency, TF over GST control)"
same,binding signal,[4],"1.02 fold enrichment (6-mer frequency, TF over GST control)"
same,binding signal,[5],"1.06 fold enrichment (6-mer frequency, TF over GST control)"
GCGACA,binding signal,[6],"1.02 fold enrichment (6-mer frequency, TF over GST control)"
same,binding signal,[1],"1.03 fold enrichment (6-mer frequency, TF over GST control)"
same,binding signal,[4],"1.04 fold enrichment (6-mer frequency, TF over GST control)"
same,binding signal,[7],"1.04 fold enrichment (6-mer frequency, TF over GST control)"
same,binding signal,[8],"1 fold enrichment (6-mer frequency, TF over GST control)"
same,binding signal,[5],"1.05 fold enrichment (6-mer frequency, TF over GST control)"
same,binding signal,[9],"1.01 fold enrichment (6-mer frequency, TF over GST control)"
same,binding signal,[10],"1.04 fold enrichment (6-mer frequency, TF over GST control)"
GACATG,binding signal,[11],"1.01 fold enrichment (6-mer frequency, TF over GST control)"
same,binding signal,[1],"1.1 fold enrichment (6-mer frequency, TF over GST control)"
same,binding signal,[5],"1.03 fold enrichment (6-mer frequency, TF over GST control)"

# Reference: PMC7862700, “An all-to-all approach to the identification of sequence-specific readers for epigenetic DNA modifications on cytosine”
